Calls of active or inactive are those of the source. No rule for the calls is given here.
molecular target: Dual specificity protein kinase CLK1 (Homo sapiens) (UniProt P49759); assay: ligand-induced CLK1 melting temperature shift – biophysical, recombinant human kinase, DSF (AID 382); settings: Recombinant CLK1, thermal shift (DSF), at 10 µM, protein 2 µM, buffer 10 mM HEPES, pH 7.5, NaCl 150 mM, with 50 mM Arg/Glu, hits give high values
Sequence (P49759 whole entry, looked up): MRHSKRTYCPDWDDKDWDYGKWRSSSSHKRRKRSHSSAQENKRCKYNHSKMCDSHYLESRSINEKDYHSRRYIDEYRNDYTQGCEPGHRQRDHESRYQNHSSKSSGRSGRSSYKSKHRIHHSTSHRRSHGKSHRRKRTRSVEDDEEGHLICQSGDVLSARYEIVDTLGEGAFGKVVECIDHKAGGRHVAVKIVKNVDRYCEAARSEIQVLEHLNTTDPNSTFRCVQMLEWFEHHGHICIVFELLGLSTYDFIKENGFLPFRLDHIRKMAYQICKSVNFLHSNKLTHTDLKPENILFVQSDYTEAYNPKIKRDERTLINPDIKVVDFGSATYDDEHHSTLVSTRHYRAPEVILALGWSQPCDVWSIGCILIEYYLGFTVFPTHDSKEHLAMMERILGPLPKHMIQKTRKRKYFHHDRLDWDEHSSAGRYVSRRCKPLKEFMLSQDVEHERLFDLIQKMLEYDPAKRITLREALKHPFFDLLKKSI

Tm shift, active:
NC(=O)c1ccc(-c2nc(-c3ccc4c(c3)OCCO4)c(-c3ccccn3)[nH]2)cc1 6.3 Celsius, CC(C)(C)c1nc2c3cc[nH]c(=O)c3c3cc(F)ccc3c2[nH]1 3.6 Celsius, CN(C)S(O)(O)c1ccc2c(c1)/C(=C/c1cc3c([nH]1)CCCC3)C(=O)N2 4.8 Celsius

From PubChem BioAssay AID382 (SGCOxCompounds, 2006)
